# PubChem BioAssay (EPA / NIEHS)
# Results filed as inconclusive are left out. Activity calls are given as the source filed them. How the source made its calls, unless noted: active means hit-call score of the fitted dose curve at least 0.9, where 1 is the maximum; inactive means score below 0.9.
# How the values were obtained:
# [1] = ACEA_ER_AUC_viability: ACEA Biosciences xCELLigence Real-Time Cell Analysis on Estrogen Receptor Agonism for Viability (AID 2283782; active means hit-call score of the fitted dose curve at least 0.9, where 1 is the maximum;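 further: continuous compound exposure with impedance area under curve over 80 h; hit means loss of impedance signal meaning reduced cell growth or viability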)
# Method in brief: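 T-47D human breast cells in phenol red-free RPMI1640 with 10% charcoal-stripped FBS were dosed with an 8-point 1:4 dilution series from 100 uM top final concentration, in duplicate. Impedance-based growth was followed for 80 h; AUC analysed versus DMSO.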
# [2] = STM_H9_NormalizedViability: Cytotoxicity Assessment at 120 hours in the Stemina devTOX quickPredict H9 human embryonic stem cell (hESC)-based Assay (AID 2283784; active means hit-call score of the fitted dose curve at least 0.9, where 1 is the maximum)
# Method in brief: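 Pluripotent H9 hESCs were exposed, with chemical and media replaced every 24 h. Viability was read by CellTiter-Fluor fluorescence, background-corrected and normalized to the 0.1% DMSO neutral control per plate. Loss of signal was fitted.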
# [3] = CCTE_Shafer_MEA_acute_spike_number: CCTE's Neural Acute Assay for Total Number of Spikes, Shafer Lab (AID 2284008)
# Method in brief: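 Rat cortical cultures, DIV 13/15, 37 C. 40 min baseline rec, cpd 0.03-40 uM, 40 min post-dose rec. Band-pass 300-5000 Hz, spike threshold 8x rms; % change in spike count per well, DMSO neg ctrl, loss-of-signal fit.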
# [4] = CCTE_Harrill_HTTr_Apoptosis_MCF7: CCTE's 6-hour Apoptosis Assessment for the High-Throughput Transcriptomics (HTTr) Platform, in MCF-7 cells cultured in DMEM + 10% fetal bovine serum, Harrill Lab (AID 2284011)
# Method in brief: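 Read-out: CellEvent Caspase 3/7 Green signal by high content imaging, gain-of-signal indicating apoptosis. MCF-7 cells, DMEM + 10% FBS, eight-point dilution series, 6 h exposure. Curves fitted bidirectionally relative to DMSO negative control.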
# [5] = CCTE_Shafer_MEA_acute_burst_number: CCTE's Neural Acute Assay for Single-Electrode Bursts, Shafer Lab (AID 2284013)
# Method in brief: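 Rat cortical cultures, DIV 13/15; 40 min baseline, then 40 min with compound 0.03-40 uM, 37 C. Spikes: 300-5000 Hz band-pass, threshold 8x rms noise. Readout = % change in single-electrode bursts vs baseline, loss-of-signal fit.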
# [6] = CCTE_Shafer_MEA_acute_burst_duration_mean: CCTE's Neural Acute Assay for Mean Burst Duration, Shafer Lab (AID 2284014);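 further: hits are decreases in mean burst duration relative to DMSO controls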
# Method in brief: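 Primary rat cortical neurons on 16-electrode MEA wells, treated on DIV 13 or 15 with compound (0.03-40 uM; ≥3 wells each). 40-min baseline and 40-min exposure recordings at 37 C; percent change in mean burst duration per well versus DMSO.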
# [7] = CCTE_Shafer_MEA_acute_per_burst_spike_number_mean: CCTE's Neural Acute Assay for Average Number of Spikes Per Burst, Shafer Lab (AID 2284015);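 further: hits are decreases in mean spikes per burst versus baseline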
# Method in brief: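 We recorded spontaneous network firing of rat cortical neurons for 40 min before and 40 min during exposure to compound at 0.03-40 uM, at 37 C. Spikes were detected adaptively at 8x rms noise, and the change in average spikes per burst was fitted against DMSO.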
# [8] = CCTE_Shafer_MEA_acute_interburst_interval_mean: CCTE's Neural Acute Assay for Mean Interburst Interval, Shafer Lab (AID 2284016);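 further: percent change of mean interburst interval versus each well's own pre-dose baseline; curves fitted for decrease in interburst interval relative to DMSO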
# Method in brief: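 MEA recording of spontaneous network bursting in primary rat cortical cultures; mean interburst interval was compared before and after a 40-min compound exposure (0.03-40 uM) and expressed as percent change, relative to DMSO.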
# [9] = CCTE_Shafer_MEA_acute_burst_percentage_mean: CCTE's Neural Acute Assay for Percentage of Spikes in a Burst, Shafer Lab (AID 2284017)
# Method in brief: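 Compounds were tested at 0.03-40 uM on primary rat cortical neuron networks grown over microelectrodes, with at least three wells per compound. Spontaneous firing was recorded for 40 min before and 40 min after dosing, and the change in burst percentage was computed per well.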
# [10] = CCTE_Shafer_MEA_acute_burst_percentage_std: CCTE's Neural Acute Assay for Standard Deviation of Burst Percentage, Shafer Lab (AID 2284018);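 further: fitted in the negative direction so actives lower burst percentage SD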
# Method in brief: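 Primary rat cortical neurons on 16-electrode MEA wells were recorded 40 min at baseline (DIV 13 or 15), then 40 min after compound (0.03-40 uM), at 37 C. Well value is SD across electrodes of spikes-in-bursts/total spikes; endpoint is percent change, DMSO-referenced.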
# [11] = CCTE_Shafer_MEA_acute_per_network_burst_spike_number_mean: CCTE's Neural Acute Assay for Average Number of Spikes in a Network Burst, Shafer Lab (AID 2284019)
# Method in brief: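 Primary rat cortical neurons on 16-electrode MEA wells, DIV 13 or 15, 37 C; 40-min baseline then 40-min recording with compound (0.03-40 uM). Spikes per network burst (total spikes/number of bursts) expressed as percent change from baseline, DMSO reference.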
# [12] = CCTE_Shafer_MEA_acute_per_network_burst_spike_number_std: CCTE's Neural Acute Assay for Standard Deviation of Number of Spikes in a Network Burst, Shafer Lab (AID 2284020);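 further: fitted for decrease in spike-number SD versus DMSO so actives lower it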
# Method in brief: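 Primary rat cortical neurons on 48-well MEAs (16 electrodes/well) recorded at DIV 13 or 15: 40-min baseline, then 40 min with compound (0.03-40 uM), 37 C. Value is percent change in SD of spikes per network burst, relative to DMSO.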
# [13] = CCTE_Shafer_MEA_acute_per_network_burst_electrodes_number_mean: CCTE's Neural Acute Assay for Mean Number of Electrodes in a Network Burst, Shafer Lab (AID 2284021);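 further: curves fitted for decreases only so hits reduce electrodes per burst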
# Method in brief: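 Readout: % change in mean electrodes active per network burst, post- vs pre-treatment, each well. Spikes detected at 8x rms noise after 300-5000 Hz band-pass; rat cortical cultures, DIV 13/15, compounds 0.03-40 uM, DMSO baseline.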
# [14] = CCTE_Shafer_MEA_acute_network_burst_percentage: CCTE's Neural Acute Assay for Percentage of Network Bursts, Shafer Lab (AID 2284022);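 further: curves fitted for loss so actives lower network burst percentage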
# Method in brief: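 Rat cortical cultures, DIV 13/15; 20 min equilibration, 40 min baseline, compound 0.03-40 uM, 40 min recording, 37 C. Spikes: 300-5000 Hz band-pass, threshold 8x rms noise. Readout: % change in network-burst spike fraction; loss direction vs DMSO.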
# [15] = CCTE_Shafer_MEA_acute_cross_correlation_area: CCTE's Neural Acute Assay for Area of Cross Correlation, Shafer Lab (AID 2284024);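 further: area under pooled inter-electrode spike cross-correlation near zero lag as percent change from own baseline; curves fitted for loss of cross-correlation area so actives lower synchrony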
# Method in brief: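 Rat cortical cultures, DIV 13/15, MEA; spikes detected at 8x rms noise (300-5000 Hz band-pass). Compound 0.03-40 uM, ≥3 wells each. Readout: % change in pooled inter-electrode cross-correlation area vs own baseline; DMSO negative control.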
# [16] = CCTE_Shafer_MEA_acute_cross_correlation_HWHM: CCTE's Neural Acute Assay for Cross Correlation at Half Width at Half Maximum, Shafer Lab (AID 2284026);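 further: percent change per well from pre-dose baseline in spike cross-correlogram half width; hits are a decrease in cross-correlogram half width relative to DMSO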
# Method in brief: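 Read-out: half width at half maximum of action-potential cross-correlogram, percent change versus pre-treatment baseline, fitted in loss direction against DMSO. Rat cortical cultures, DIV 13 or 15, dosed 0.03-40 uM, 40-min recordings at 37 C.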
# [17] = CCTE_Shafer_MEA_acute_synchrony_index: CCTE's Neural Acute Assay for Synchrony, Shafer Lab (AID 2284027);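 further: network synchrony index of spontaneous spiking in primary rat cortical neurons on MEAs; fitted for loss of signal so actives lower synchrony relative to DMSO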
# Method in brief: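 Primary rat cortical neurons on 48-well MEAs, dosed at 0.03–40 uM on DIV 13 or 15. Spikes are recorded for 40 min at 37C before and after exposure, and synchrony index (0–1) is expressed as percent change from baseline per well.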
# [18] = CCTE_Shafer_MEA_acute_AB: CCTE's Alamar Blue Assay for Cytotoxicity in the Neural Acute Assay, Shafer Lab (AID 2284069; active means hit-call score of the fitted dose curve at least 0.9, where 1 is the maximum;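 further: active compounds lower the viability signal compared with DMSO wells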)
# Method in brief: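 Cytotoxicity endpoint for acute MEA exposures of primary rat cortical neurons on day 13 or 15. Resazurin reduction is read fluorescently at 544/590 nm, with DMSO as the negative-control baseline.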
# IYD (gene 389434) = assay: CCTE_GLTED_hIYD: CCTE's human Iodotyrosine Deiodinase (xIYD) Inhibition Assay, Great Lakes Toxicology and Ecology Division (GLTED) Lab (AID 2284317; active means hit-call score of the fitted dose curve at least 0.9, where 1 is the maximum;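 further: cell-free human IYD enzyme made in baculovirus insect cells; iodide freed from monoiodotyrosine measured by cerium arsenite color change at 420 nm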)
# Method in brief: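 hIYD: baculovirus-expressed human IYD deiodinated monoiodotyrosine for 3 h with test chemical; free iodide was measured by Sandell-Kolthoff absorbance at 420 nm and normalized to MNT and DMSO/NaOH controls.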
structure (smiles),measurement,setting,value
c1cc[n+]2c(c1)-c1cccc[n+]1CC2,AC50,[1],22.8 µM (active)
same,AC50,[2],7.82 µM (active)
same,outcome,[3],inactive
same,outcome,[4],inactive
same,outcome,[5],inactive
same,outcome,[6],inactive
same,outcome,[7],inactive
same,outcome,[8],inactive
same,outcome,[9],inactive
same,outcome,[10],inactive
same,outcome,[11],inactive
same,outcome,[12],inactive
same,outcome,[13],inactive
same,outcome,[14],inactive
same,outcome,[15],inactive
same,outcome,[16],inactive
same,outcome,[17],inactive
same,outcome,[18],inactive
same,AC50,IYD (gene 389434),11.4 µM (active)
